The text below walks through data of PubChem BioAssay AID504332 (National Center for Advancing Translational Sciences (NCATS), 2011).

Among all 350,000 compounds or so, about 31,000 (8.9%) were called active. About 15% were inconclusive and are not listed. Calls follow the shape of the dose curve; as a rule, active = well fitted inhibition curve with a large enough effect; inconclusive = small, poorly fitted or top-dose-only effect; inactive = no such curve, though single readings can be large or run the other way. Shown is part of a subset that was picked to be rich in actives. Entries that show only a call come without a potency.
Potency is read from the fitted curve at half-maximal effect.

Histone-lysine N-methyltransferase EHMT2 (Homo sapiens), sequence (Q96KQ7 913-1193 limits assumed): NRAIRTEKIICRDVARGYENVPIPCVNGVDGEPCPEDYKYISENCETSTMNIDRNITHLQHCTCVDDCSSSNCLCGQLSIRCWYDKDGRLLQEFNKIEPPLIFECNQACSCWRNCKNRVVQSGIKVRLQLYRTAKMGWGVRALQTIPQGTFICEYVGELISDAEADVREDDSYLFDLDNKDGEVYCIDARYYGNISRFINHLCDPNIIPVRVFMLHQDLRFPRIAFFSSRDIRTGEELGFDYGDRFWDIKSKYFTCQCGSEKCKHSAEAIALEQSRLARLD

The test deals with Histone-lysine N-methyltransferase EHMT2 (Homo sapiens) (UniProt Q96KQ7). Put plainly: qHTS Assay for Inhibitors of Histone Lysine Methyltransferase G9a. Also: nearly all actives have a fitted effect of over 75% in size. The conditions noted are these: G9a H3K9 monomethylation, AlphaScreen, 2 h; series mostly up to 59 µM. The method in brief:
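Step 1: enzyme (final 20 nM) with compound, 15 min RT. Step 2: substrate peptide 500 nM and SAM 20 uM, 2 h RT. Step 3: anti-H3K9me1 antibody and AlphaScreen beads, 10 min, then plate read.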
On the technique in general: In qHTS, concentration-response curves come from the screen itself.
On to `O=S(=O)(c1ccc(Br)cc1)c1nnn2c1nc(NC1CCCCCC1)c1sccc12`, for which the Potency result is “inactive”.

For the molecule `C=CCOc1ccc(/C=C2\SC(=S)N(CCC(=O)O)C2=O)cc1`, the Potency result is “inactive”.

Regarding `COc1cccc(CC(=O)Nc2nc(-c3ccc(OC)c(OC)c3)cs2)c1`, the activity, negative = inhibition is -6.69% [at 102 µM] (inactive).

Turning to `Cc1ccc(S(=O)(=O)Nc2nc(CN3CCOCC3)nc3sc(C)c(C)c23)cc1`, the activity, negative = inhibition was 19.1% [at 2.33 µM] (inactive).

In the case of `CCOC(=O)c1c(-c2ccccc2)oc2cc(Br)c(O)cc12`, the Potency result is “inactive”.

With `Cc1ccc(-n2c(SCC(=O)N/N=C/C=C/c3ccccc3[N+](=O)[O-])nc3ccccc3c2=O)cc1`, the Potency entry was “inactive”.

With `O=C(CN1CCN(S(=O)(=O)c2cccc(Cl)c2)CC1)N1CCCCC1`, the activity, negative = inhibition was 6.11% [at 12.7 µM] (inactive).

As to `Cc1cccc(N(C)C(=O)CS(=O)(=O)c2cccc3nsnc23)c1`, the Potency entry is “inactive”.

Regarding `CCOC(=O)c1cc2c(=O)n3ccccc3nc2n(Cc2ccco2)c1=NC(=O)c1ccc(F)cc1`, the Potency result was “inactive”.

As to `COc1cc(C(=O)NCC(c2ccc(Cl)cc2)N2CCOCC2)cc(OC)c1OC` (centres undefined), the Potency entry is “inactive”.

Take `O=C(CCCC(=O)N1CCN(c2cccc(Cl)c2)CC1)c1ccccc1`: the activity, negative = inhibition was 53.4% [at 102 µM] (inactive).

In the case of `Cc1ccc2nc(-c3ccncc3)cc(C(=O)Nc3ccncc3)c2c1`, the activity, negative = inhibition is -0.776% [at 102 µM] (inactive).

On to `COc1ccc(CCNc2nc(-c3ccc(F)cc3)cc(C(F)(F)F)n2)cc1OC`, for which the Potency entry is “inactive”.

As for `Cc1ccc(/C=C(\C#N)C(=O)Nc2cc(C)ccc2C)cc1`, the Potency result is “inactive”.

Turning to `O=C(c1ccc(C(F)(F)F)cc1)N1CCC(c2nc(-c3ccc(S(=O)(=O)N4CCCC4)cc3)no2)CC1`, the Potency result was “inactive”.

Take `Cc1cccc2sc(N(CCCN(C)C)C(=O)CCS(=O)(=O)c3ccccc3)nc12`: the Potency is 22.4 µM (active).

Consider `O=C(Cn1cc(SCc2cccc(Cl)c2)c2ccccc21)N1CCCCC1`, for which the Potency entry is “inactive”.

As for `CCC(CC)COC(=O)C1=C(C)NC(=O)NC1c1ccc([N+](=O)[O-])cc1` (centres undefined), the Potency entry is “inactive”.

On to `Cc1cc(OCCCN2CCN(Cc3ccccc3)CC2)ccc1[N+](=O)[O-]`, for which the Potency was 8.91 µM (active).

Turning to `Cc1cc(C)c(NC(=O)CCc2c(C)nc3c(c(C)nn3C(C)(C)C)c2C)c(C)c1`, the Potency result is “inactive”.

Regarding `CCSc1nc(O)c(C(c2cccc(OC)c2)c2c(O)nc(SCC)[nH]c2=O)c(=O)[nH]1`, the Potency was 70.8 µM (active).

Regarding `Cc1cc(S(=O)(=O)N2CCOCC2)ccc1OCC(=O)Nc1cccc(C(F)(F)F)c1`, the Potency entry was “inactive”.

For the molecule `Cc1cc(SCc2c(F)cccc2Cl)nc(=O)[nH]1`, the activity, negative = inhibition was -5.25% [at 0.501 µM] (inactive).

As for `COc1ccc(NS(=O)(=O)c2ccc(C)c(C(=O)NNC(=O)c3csc(N4CCOCC4)n3)c2)cc1`, the activity, negative = inhibition is 2.43% [at 102 µM] (inactive).

On to `CCCCn1c(N)c(N(CCC(C)C)C(=O)COC(=O)c2ccc(CC)cc2)c(=O)[nH]c1=O`, for which the Potency entry is “inactive”.

Regarding `Cn1c(CCC(=O)Nc2ccccc2F)nnc1SCC(=O)Nc1ccccc1Cl`, the Potency entry was “inactive”.

As to `CCCn1c(SCC(N)=O)nnc1C(C)C`, the Potency entry was “inactive”.

On to `NC(=O)C1CCN(C2OC(=O)c3ccccc32)CC1` (centres undefined), for which the activity, negative = inhibition is -5.82% [at 102 µM] (inactive).

Regarding `Cc1ccc(OC(=O)CCC(=O)Nc2ccc(Br)cc2)cc1`, the Potency result is “inactive”.

For `CCc1cnc2c(c1SCC(=O)N1CCC(C)CC1)c(=O)n(C)c(=O)n2C`, the Potency result is “inactive”.

For `Cc1ccc(NC(=S)NCc2ccccc2Cl)c(C)c1`, the Potency result is “inactive”.

`FC(F)Oc1ccc(NC(=S)NCc2ccco2)cc1Cl`: the Potency is 50.1 µM (active).

`Cn1c(CC2Sc3ccccc3NC2=O)nnc1SCC(=O)c1ccc(Cl)cc1` (centres undefined): the Potency is 14.1 µM (active).

As to `COc1ccc(C(=O)NCc2ccc(C)cc2)cc1S(=O)(=O)N1CCCC1`, the activity, negative = inhibition was -16.6% [at 0.0925 µM] (inactive).

As for `CC(=O)N1Cc2ccccc2CC1C(=O)O` (centres undefined), the Potency was 17.8 µM (active).

As to `CCOc1ccc(NC(=O)c2c(NC(=O)Cc3ccccc3)sc3c2CCCCC3)cc1`, the Potency is 1.12 µM (active).

As to `CCCc1ccc(-c2csc(NC(=O)Cc3cccs3)n2)cc1`, the Potency result was “inactive”.

Take `CCCCc1nn2c(=O)cc(COC(=O)c3ccc(NC(=O)c4ccccc4C)cc3)nc2s1`: the Potency result was “inactive”.

As to `COc1cc(-c2c(-c3ccc4c(c3)OCO4)noc2C)ccc1F`, the Potency entry is “inactive”.

As to `CCC1=Nc2cc(C(=O)NCCN3CCCC3)ccc2Sc2ccc(C)cc21`, the Potency result was “inactive”.

With `S=C(NC1CCCCC1)NN1CCOCC1`, the Potency was 50.1 µM (active).

Turning to `Cn1c(=O)c(C(=O)O)nn(-c2ccccc2)c1=O`, the Potency result is “inactive”.

Regarding `C=CCNC(=S)/N=c1/ccccn1Cc1ccccc1`, the Potency was 31.6 µM (active).

Turning to `Cc1nc2ccc(NC(=O)N3CCC(c4ccccc4)C3)cc2nc1C` (centres undefined), the activity, negative = inhibition was 12.3% [at 12.7 µM] (inactive).

Turning to `Cc1nn(CC(=O)N/N=C/c2ccc(F)cc2)c(C)c1[N+](=O)[O-]`, the Potency result was “inactive”.

With `COc1ccc(S(=O)(=O)NC(C)C(=O)Nc2cccc([N+](=O)[O-])c2)cc1` (centres undefined), the Potency was 50.1 µM (active).

Take `COc1c(Cl)cc(Cl)cc1C(=O)Nc1cccc2cccnc12`: the Potency result is “inactive”.

Turning to `COc1ccc(N2CCN(S(=O)(=O)CCNC(=O)C34CC5CC(CC(C5)C3)C4)CC2)cc1`, the Potency is 44.7 µM (active).

In the case of `CCN(CC)c1ccc(NC(=O)CN2C(=O)c3cccnc3Oc3ccc(Cl)cc32)c(C)c1`, the Potency is 2.82 µM (active).

As for `COC(=O)C1=C(C)N=C2SC(C)C(=O)N2C1/C=C/c1ccccc1` (centres undefined), the activity, negative = inhibition is -10.8% [at 102 µM] (inactive).

In the case of `CCCc1[nH]nc2c1C(c1ccc(OC(=O)c3ccco3)cc1)C(C#N)=C(N)O2` (centres undefined), the Potency entry is “inactive”.

Consider `N#Cc1cnn2cc(CCN3CCOCC3)c(-c3ccc(F)cc3)nc12`, for which the Potency entry was “inactive”.

Consider `COc1cccc(CNC(=O)CSc2c3c(nc4cc(Cl)ccc24)CCCC3)c1`, for which the Potency result was “inactive”.

As for `CCOc1ccc(NC(=O)CN(C)C(=O)Cn2c(=O)cnc3ccccc32)cc1OCC`, the Potency result was “inactive”.

As to `Cn1nnnc1SCCCNCc1cccc(OCc2ccc(Cl)cc2)c1`, the Potency result is “inactive”.

As for `COc1cc(CN2CC(C)CC(C)C2)cc([N+](=O)[O-])c1O` (centres undefined), the Potency result is “inactive”.

As for `Cc1ccc(C)c(S(=O)(=O)n2nc(C)c(S(=O)(=O)N3CCC(C)CC3)c2C)c1`, the Potency result is “inactive”.

Take `CCOC(=O)C(=O)C1C(=O)Nc2ccccc21` (centres undefined): the activity, negative = inhibition was -47.2% [at 2.33 µM] (inactive).

Turning to `CC(C)N(C(=O)Cn1c(SCC(=O)N2CCN(c3ccccc3)CC2)nc2ccccc21)C(C)C`, the Potency result is “inactive”.
